Here are results for 68 compounds from PubChem BioAssay AID651610 (Broad Institute, 2012).

The whole screen tested about 360,000 compounds, of which about 3,900 (1.1%) were called active.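 How the source made its calls: active means mean replicate inhibition score of at least 50 and every replicate individually at or above 50; inconclusive means only one of the two criteria met; inactive means mean below 50 and not all replicates reaching 50.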 What follows is part of a selection rich in actives, with near analogues and random picks from the rest.

A short description of the test: blockers of JRFL envelope-mediated fusion – HeLa-JRFL effector, CEM21 target cells, luciferase, primary screen (AID 651610).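 Further: 0% = plate neutral controls and 100% = maraviroc near 300 nM.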 The following applies: HeLa-JRFL Env/CEM21 cell fusion, active compounds read high; at 16.7 µM unless noted.
Regarding `C[C@H](CO)N1C[C@H](C)[C@@H](CN(C)CC2CC2)Oc2ccc(NC(=O)Nc3ccccc3)cc2CC1=O`, the inhibition is -2.58% (inactive).

For `O=C(Cc1ccc(-n2c(=O)c3sccc3n(Cc3ccc(F)cc3)c2=O)cc1)NCc1ccco1`, the inhibition is 0.234% [at 12.3 µM] (inactive).

As to `O=C(C[C@H]1CC[C@H]2[C@@H](COC[C@H](O)CN2CCC(F)(F)F)O1)N1CCC(Cc2ccccc2)CC1`, the inhibition is 32.1% (inactive).

With `Cc1nn(Cc2ccc(Cl)c(Cl)c2)c(C)c1NC(=O)c1cc(C2CC2)on1`, the inhibition was -1.78% [at 12.3 µM] (inactive).

Turning to `C[C@H]1CN([C@@H](C)CO)C(=O)c2cc(Br)cnc2O[C@@H]1CN(C)S(=O)(=O)c1ccc(F)cc1`, the inhibition was 48% (inactive).

In the case of `CCN(C[C@H]1N[C@@](CC)(C(=O)OC)[C@H]2C(=O)N(Cc3ccccc3)C(=O)[C@@H]12)S(=O)(=O)c1ccc(C(F)(F)F)cc1`, the inhibition was 99.4% [at 12.3 µM] (active).

Consider `CO[C@H]1CN(C)C(=O)c2ccc(NC(=O)C3CC3)cc2OC[C@@H](C)N(C(=O)c2ccccn2)C[C@@H]1C`, for which the inhibition was 3.53% (inactive).

Consider `COc1ccc(S(=O)(=O)N(C)C[C@@H]2OCCCC[C@H](C)Oc3ccc(NC(=O)NC(C)C)cc3C(=O)N([C@@H](C)CO)C[C@@H]2C)cc1`, for which the inhibition is 8.34% (inactive).

Turning to `O=C1[C@H]2[C@@H](c3ccc(F)cc3)N3C(=O)N(c4ccc(C(F)(F)F)cc4)C(=O)[C@@]3(Cc3ccccc3)[C@H]2C(=O)N1C1CCCCC1`, the inhibition was 79% [at 12.3 µM] (active).

Take `O=C(C[C@@H]1CC[C@H]2NC[C@H](O)COC[C@@H]2O1)NCCN1CCCCC1`: the inhibition was -8.63% (inactive).

As to `O=C(c1ccccc1)N1CCC(CC2CC(c3ccc(Cl)cc3)=NO2)(C(=O)NCC2CCCCC2)CC1` (stereo not drawn), the inhibition was -114% [at 12.3 µM] (inactive).

Take `C[C@H](CO)N1C[C@H](C)[C@H](CN(C)CC2CCCCC2)Oc2c(NC(=O)c3cnccn3)cccc2C1=O`: the inhibition is -9.66% (inactive).

For `CCOC(=O)C1Cn2c(nc3c(c2=O)C(C)(CC)Cc2ccccc2-3)S1` (stereo not drawn), the inhibition was -68.6% [at 12.3 µM] (inactive).

On to `CC1(C(=O)N/N=C/c2cc3c(cc2Br)OCO3)CC1(Br)Br` (stereo not drawn), for which the inhibition is 102% [at 12.3 µM] (active).

As to `Cc1noc(C)c1S(=O)(=O)Nc1cc(C(F)(F)F)ccc1N1CCOCC1`, the inhibition was 22.4% [at 12.3 µM] (inactive).

As to `C[C@@H]1CCCCO[C@@H](CN(C)Cc2ccncc2)[C@H](C)CN([C@H](C)CO)C(=O)c2cc(NC(=O)CCC(F)(F)F)ccc2O1`, the inhibition was -12.7% (inactive).

Regarding `COc1ccc(N(CC(=O)Nc2ccc(C)cc2C)S(=O)(=O)c2ccccc2[N+](=O)[O-])c(OC)c1`, the inhibition is 31.2% [at 12.3 µM] (inactive).

As to `O=C(Cc1ncc(C(F)(F)F)cc1Cl)Nc1cccc(Br)c1`, the inhibition is -3.53% [at 12.3 µM] (inactive).

Take `COC(=O)C1=C(C)N(Cc2ccccc2C(F)(F)F)C(=NCc2ccc(C(F)(F)F)cc2)NC1c1ccc(F)cc1` (stereo not drawn): the inhibition is 5.73% [at 12.3 µM] (inactive).

As for `C[C@H](CO)N1C[C@H](C)[C@H](CN(C)C(=O)Nc2ccc(C(F)(F)F)cc2)Oc2ccc(NS(=O)(=O)c3cn(C)cn3)cc2CC1=O`, the inhibition is 10.7% (inactive).

Consider `C[C@@H]1CCCCO[C@H](CN(C)S(=O)(=O)c2cn(C)cn2)[C@H](C)CN([C@@H](C)CO)C(=O)c2cc(NC(=O)Nc3ccc(C(F)(F)F)cc3)ccc2O1`, for which the inhibition was -4.59% (inactive).

In the case of `COc1cc(CNCc2ccc(OC)c3ccccc23)cc(OC)c1OC`, the inhibition is 99.1% [at 12.3 µM] (active).

As for `CCC(=O)N(C)C[C@H]1Oc2ncc(-c3ccccc3OC)cc2C(=O)N([C@H](C)CO)C[C@H]1C`, the inhibition was -7.79% (inactive).

With `O=c1[nH]c2cccnc2n(CCNc2ncc(C(F)(F)F)cc2Cl)c1=O`, the inhibition was -11.9% [at 12.3 µM] (inactive).

Take `CCOC(=O)[C@]12CCC=C1N(Cc1ccco1)C(=O)[C@H](CC(=O)NCc1cccc(C(F)(F)F)c1)C2`: the inhibition is 18.4% [at 12.3 µM] (inactive).

As for `COc1cccc(S(=O)(=O)Nc2ccc3c(c2)[C@@H]2C[C@@H](CC(=O)NC4CCCCC4)O[C@H](CO)[C@@H]2O3)c1`, the inhibition was -5.43% (inactive).

On to `CN(C)C(=O)c1cccc(-c2cnc3c(NC=O)cc(-c4ccc(C(=O)N5CCOCC5)cc4)cn23)c1`, for which the inhibition was -15.1% [at 12.3 µM] (inactive).

As to `C[C@H](O)C#Cc1ccc2c(c1)O[C@@H](CN(C)CC1CCCC1)[C@H](C)CN([C@@H](C)CO)S2(=O)=O`, the inhibition is -37.3% (inactive).

Regarding `Cc1ccc(-c2noc(CSc3nnc(-c4ccncc4)n3-c3ccc(F)cc3)n2)cc1`, the inhibition was 62.8% [at 12.3 µM] (active).

For the compound `O=C(CC(O)(C(F)(F)F)C(F)(F)F)Nc1ccc(Cl)c(Cl)c1`, the inhibition was 109% [at 12.3 µM] (active).

`O=C(O)CC/C(=C\c1cc2c(cc1Br)OCO2)c1nc2ccccc2s1`: the inhibition was -9.93% [at 12.3 µM] (inactive).

Take `COc1ccc2c3c([nH]c2c1)[C@@H](CO)N(C(C)=O)CC31CN(C(=O)Nc2ccc(F)cc2)C1`: the inhibition was 31% (inactive).

Take `C[C@@H]1CCCCO[C@@H](CN(C)C(=O)CCC(F)(F)F)[C@H](C)CN([C@@H](C)CO)C(=O)c2cc(NC(=O)CCCN(C)C)ccc2O1`: the inhibition is -15.3% (inactive).

In the case of `CC(C)CN(CC(C)C)CC(O)CN(c1ccccc1)S(=O)(=O)c1ccccc1[N+](=O)[O-]` (stereo not drawn), the inhibition was 65.4% [at 12.3 µM] (active).

As for `CCC(C(=O)NC(C)(C)C)n1c(-c2ccccc2)nc2ccccc21` (stereo not drawn), the inhibition was -10.4% [at 12.3 µM] (inactive).

`Cc1ccc(Cc2c(-c3ccc(C)cc3)nc3c4ccccc4ccn23)cc1`: the inhibition is 14.4% [at 12.3 µM] (inactive).

On to `COc1ccc(C(CNC(=O)COc2ccc([N+](=O)[O-])cc2)N2CCCCC2)cc1` (stereo not drawn), for which the inhibition was 1.73% [at 12.3 µM] (inactive).

In the case of `C[C@@H]1CN([C@H](C)CO)C(=O)Cc2cc(NC(=O)Cn3cnnn3)ccc2O[C@H]1CN(C)Cc1ccc(C(F)(F)F)cc1`, the inhibition was 3.54% (inactive).

For `CCCOc1ccc(N2C(=O)CC(N(CCc3ccc(S(N)(=O)=O)cc3)C(C)=O)C2=O)cc1` (stereo not drawn), the inhibition was 19.9% [at 12.3 µM] (inactive).

On to `CCOC(=O)N1CCN(C(=O)c2nn(-c3ccc(C)cc3)c(=O)c3c2c2ccccc2n3C)CC1`, for which the inhibition was -11% [at 12.3 µM] (inactive).

Take `O=C(Nc1nc(-c2ccc3c(c2)OCO3)cs1)c1ccncc1`: the inhibition is 71% [at 12.3 µM] (active).

Turning to `COc1ccc(CNC(=O)C2(CC3CC(c4ccccc4)=NO3)CCN(C(=O)c3cccc(O)c3)CC2)cc1` (stereo not drawn), the inhibition was 65.8% [at 12.3 µM] (active).

Take `Cc1n[nH]c(=O)c2c1nnn2Cc1ccc(F)cc1`: the inhibition is -10.3% [at 12.3 µM] (inactive).

`O=C(C[C@H]1C[C@@H]2c3cc(NC(=O)C4CCC4)ccc3O[C@@H]2[C@H](CO)O1)NCCN1CCCCC1`: the inhibition is 16.8% (inactive).

For the compound `COc1ccccc1C(=O)NC(CCSC)C(=O)N1CCN(C/C=C/c2ccccc2)CC1` (stereo not drawn), the inhibition is 75.2% [at 12.3 µM] (active).

As to `O=C(COC(=O)Cn1cnc2ccccc2c1=O)NCc1ccccc1Cl`, the inhibition is 0.405% [at 12.3 µM] (inactive).

In the case of `Cc1cc(NC(=O)c2ccco2)c(=O)n(Cc2c(F)cccc2Cl)c1`, the inhibition is -1.03% [at 12.3 µM] (inactive).

With `COc1ccc(S(=O)(=O)Nc2ccc3c(c2)C(=O)N([C@H](C)CO)C[C@@H](C)[C@H](CN(C)C(=O)Nc2ccc4c(c2)OCO4)O3)cc1`, the inhibition is 12% (inactive).

For `C[C@@H]1CN([C@@H](C)CO)C(=O)c2cc(C#CCc3ccccc3)cnc2O[C@@H]1CN(C)C(=O)C1CCOCC1`, the inhibition is 6.96% (inactive).

`Cc1cccc(CS(=O)(=O)c2ncc(Cl)c(C(=O)Nc3ccc(F)cc3)n2)c1`: the inhibition is -12.3% [at 12.3 µM] (inactive).

As for `COc1cc(CNC2CCCCC2)c(Br)cc1OC1CCCC1`, the inhibition was -65.6% [at 12.3 µM] (inactive).

With `O=C(C[C@@H]1C=C[C@H](NC(=O)Nc2ccc(C(F)(F)F)cc2)[C@H](CO)O1)NCc1cccc(F)c1`, the inhibition was 9.04% (inactive).

Regarding `COC(=O)[C@@]12CCCN1[C@H](c1ccc(-c3ccc(F)cc3)c(OC)c1)[C@H]1C(=O)N(C)C(=O)[C@H]12`, the inhibition is 71.6% [at 12.3 µM] (active).

In the case of `COC(=O)[C@]1(Cc2ccccc2)N[C@H](CN(C)S(=O)(=O)c2ccc(F)cc2)[C@@H]2C(=O)N(Cc3ccccc3)C(=O)[C@@H]21`, the inhibition is 31.6% [at 12.3 µM] (inactive).

On to `O=C(COC(=O)COc1cc(Cl)c(Cl)cc1Cl)NC1CC1`, for which the inhibition was 1.57% [at 12.3 µM] (inactive).

With `COc1ccc(NC(=O)Nc2ccc3c(c2)C(=O)N([C@@H](C)CO)C[C@H](C)[C@H](CN(C)S(=O)(=O)c2ccccc2)OCCCC[C@@H](C)O3)cc1`, the inhibition is -1.8% (inactive).

As for `C[C@H](CO)N1C[C@H](C)[C@H](CN(C)S(=O)(=O)c2cn(C)cn2)Oc2ccc(NS(=O)(=O)c3ccccc3)cc2C1=O`, the inhibition was 2.2% (inactive).

For `C[C@@H]1CN([C@@H](C)CO)S(=O)(=O)c2ccc(C#C[C@@H](C)O)cc2O[C@@H]1CN(C)CC1CC1`, the inhibition was -13.5% (inactive).

For `CCc1ccccc1NC(=O)CN(c1ccc(OC)cc1OC)S(=O)(=O)c1ccccc1[N+](=O)[O-]`, the inhibition was 55.2% [at 12.3 µM] (active).

For the compound `C[C@@H]1CN([C@@H](C)CO)C(=O)c2c(c3ccccc3n2C)-c2ccccc2CO[C@@H]1CN(C)S(=O)(=O)CC(F)(F)F`, the inhibition was -10.3% (inactive).

Turning to `CC(C)NC(=O)Nc1ccc2c(c1)C(=O)N([C@H](C)CO)C[C@H](C)[C@@H](CN(C)C(=O)CCCN(C)C)OCCCC[C@@H](C)O2`, the inhibition is 2.66% (inactive).

In the case of `COc1ccc([C@@H]2[C@@H]3C(=O)N(C(C)(C)C)C(=O)[C@@H]3[C@]3(Cc4ccccc4)C(=O)N(c4cccc(Br)c4)C(=O)N23)cc1`, the inhibition is 33.2% [at 12.3 µM] (inactive).

Turning to `CN1C(=O)c2cc(NC(=O)c3cscn3)ccc2OC[C@H]2O[C@@H](CC(=O)NCC3CC3)CC[C@H]21`, the inhibition is -0.83% (inactive).

For `Cc1ccc(-n2c(N)c(C(=O)N3CCOCC3)sc2=S)c(C)c1`, the inhibition is 24.4% [at 12.3 µM] (inactive).

In the case of `C[C@@H]1CN([C@@H](C)CO)C(=O)c2cccc(NC(=O)C3CCOCC3)c2O[C@H]1CN(C)C(=O)NC1CCCCC1`, the inhibition is 10.1% (inactive).

Consider `CCc1ccc(-c2nc(SCC(=O)NC3CCCC3)n[nH]2)cc1`, for which the inhibition is 56.7% [at 12.3 µM] (active).

For `CSCc1nnc(NC(=O)c2ccc(S(=O)(=O)N3CCCCC3C)cc2)o1` (stereo not drawn), the inhibition is -0.826% [at 12.3 µM] (inactive).

As to `COc1ccc2c3c(n(C)c2c1)[C@@H](CO)N(C(C)=O)CC31CCN(C(=O)C2CC2)CC1`, the inhibition was 3.46% (inactive).

A word on the inhibition: it is the drop in the measured response relative to a control, in per cent.
